# FEN1 inh – qHTS Assay for the Inhibitors of Human Flap endonuclease 1 (FEN1); Recombinant FEN1 flap cleavage, fluorescence, 15 min; Potency, µM (series often up to 114 µM), for inactives: at the highest dose activity change, negative = inhibition, usual class: inhibitors; actives 0.35% (n = 390,000); AID 588795, 2011; P39748; also: % is scaled to controls: 0 for no effect and ±100 for the full control effect; nearly all actives have a fitted effect of over 65% in size
#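 Reaction started by adding substrate (50 nM final) to 10 nM enzyme after 15 min room-temperature compound preincubation. Reads at 0 and 15 min, with data normalized and fitted to a four-parameter Hill equation.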
# POLK inh – qHTS for Inhibitors of Polymerase Kappa; purified Pol kappa, fluorescent DNA synthesis assay, 10 min; DNA polymerase kappa (Homo sapiens), Q9UBT6; AID 588579, 2011; Potency, µM (titrated, usually from 107 µM), for the others: at the highest dose activity, negative = inhibition, actives largely listed as inhibitors; actives 0.53% (n = 400,000); also: % is scaled to controls: 0 for no effect and ±100 for the full control effect
#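 Here, compound and 10 nM enzyme are combined for 15 min at room temperature; adding 50 nM substrate (final) starts DNA synthesis, tracked by fluorescence at 0 and 10 min against buffer-only wells.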
# POLB inh – qHTS Assay for Inhibitors of DNA Polymerase Beta. P06746. Pol beta primer extension/strand displacement, fluorescence kinetic. Potency, µM (highest dose often 114 µM), for the others: at the highest dose activity change, negative = inhibition, most hits filed as inhibitors. actives 1.3% (n = 340,000). AID 485314, 2010; also: % is scaled to controls: 0 for no effect and ±100 for the full control effect
#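 Homogeneous kinetic assay of primer extension and strand displacement by 10 nM Pol beta, preincubated 15 min at room temperature with compound before 50 nM substrate (final) was added. Read at 0 and 10 min; four-parameter Hill fit.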
# Pol iota inh – qHTS for Inhibitors of Polymerase Iota. Potency, µM (titrated, usually from 115 µM), without a hit: at the top dose activity, negative = inhibition, usual class: inhibitors. DNA polymerase iota (Homo sapiens), Q9UNA4. Pol iota fluorescent replication assay, 10 min. actives 1% (n = 390,000). AID 588590, 2011
#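 Pol iota at 10 nM preincubated 15 min with compounds at room temperature; reaction started with fluorescent substrate, 50 nM final. Fluorescence read kinetically at 0 and 10 min; buffer-only wells as negative control.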
# WRN helicase inh – qHTS for Inhibitors of WRN Helicase | Bifunctional 3'-5' exonuclease/ATP-dependent helicase WRN (Homo sapiens), Q14191 | WRN helicase unwinding, fluorescent forked duplex, kinetic | actives 0.46% (n = 360,000) | Potency, µM (titrated, usually from 114 µM), without a hit: top-dose activity change, negative = inhibition, actives largely listed as inhibitors | AID 651768, 2012; also: % is scaled to controls: 0 for no effect and ±100 for the full control effect; nearly all actives have a fitted effect of over 55% in size
#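 Primary qHTS, 1536-well format. 20 nM WRN + compound, 15 min RT; start with 100 nM forked fluorophore/quencher duplex, 2 mM ATP (final); kinetic read ex 525/em 598 nm.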
# POLH inh – qHTS for Inhibitors of Polymerase Eta | DNA polymerase eta (Homo sapiens), Q9Y253 | recombinant Pol eta, fluorescent DNA replication assay | Potency, µM (doses to about 114 µM), inactives show at the top dose activity change, negative = inhibition, hits mostly inhibitors | actives 1.2% (n = 390,000) | AID 588591, 2011; also: % is scaled to controls: 0 for no effect and ±100 for the full control effect
# Target sequence (Q9Y253 whole entry, looked up): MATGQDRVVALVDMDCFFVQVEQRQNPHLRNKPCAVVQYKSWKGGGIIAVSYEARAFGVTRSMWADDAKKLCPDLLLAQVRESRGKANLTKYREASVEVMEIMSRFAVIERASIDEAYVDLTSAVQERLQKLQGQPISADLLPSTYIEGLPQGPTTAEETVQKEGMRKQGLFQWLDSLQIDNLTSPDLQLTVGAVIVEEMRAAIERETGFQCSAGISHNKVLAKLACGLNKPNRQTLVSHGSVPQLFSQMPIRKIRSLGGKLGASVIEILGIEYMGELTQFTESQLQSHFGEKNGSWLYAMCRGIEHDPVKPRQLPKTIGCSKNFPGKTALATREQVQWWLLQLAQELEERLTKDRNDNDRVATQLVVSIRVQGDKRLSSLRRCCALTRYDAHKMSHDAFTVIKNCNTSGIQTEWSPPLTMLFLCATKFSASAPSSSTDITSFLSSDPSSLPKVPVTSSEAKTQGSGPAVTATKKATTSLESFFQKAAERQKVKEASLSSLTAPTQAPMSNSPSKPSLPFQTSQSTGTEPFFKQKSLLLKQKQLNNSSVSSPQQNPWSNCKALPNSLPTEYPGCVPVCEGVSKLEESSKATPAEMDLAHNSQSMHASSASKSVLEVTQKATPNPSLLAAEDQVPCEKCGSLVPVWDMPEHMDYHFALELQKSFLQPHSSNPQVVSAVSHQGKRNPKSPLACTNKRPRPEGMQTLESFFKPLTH
#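 Pol eta at 10 nM preincubated with compounds 15 min at room temperature; reaction started with fluorescent substrate (50 nM final) and read kinetically at 0 and 10 min.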
# * = called active by the depositor; ? = inconclusive; / = not tested or not shown; [ ] = remark or other dose. Hits are enriched below; roughly 2.4% of the tested compounds scored in any of these assays. Calls follow the shape of the dose curve; as a rule, active = well fitted curve in the direction sought with a large enough effect; inconclusive = small, poorly fitted or top-dose-only effect, or another doubt; inactive = no such curve, though single readings can be large; an effect the other way counts as inactive or inconclusive. Potency is read from the fitted curve at half-maximal effect.
SMILES,FEN1 inh,POLK inh,POLB inh,Pol iota inh,WRN helicase inh,POLH inh
CCOc1ccc(CC(=O)Nc2ccc3nc(N4CCCCC4)cc(C)c3c2)cc1OCC,0%,-12%[60.1 µM],?,8%,/,-9%
O=C(O)c1ccc2oc(=O)c(S(=O)(=O)c3ccc(F)cc3)cc2c1,2%,0%,-1%,-7%,0%,-22%
O=C(CCc1nc2ccccc2c(=O)[nH]1)N1CCCc2ccccc21,-13%,-14%,/,29%,-7%[11.6 µM],50µM*
C=C(C)C(=O)OCCOCC,/,-13%[12 µM],/,/,/,/
N#Cc1c(NC(=O)c2ccccc2Cl)n(Cc2ccccc2)c2nc3ccccc3nc12,?,-17%,71µM*,20µM*,?,35µM*
COc1ccc(OC)c(NC(=O)c2nnn(CC(=O)Nc3ccc4c(c3)OCO4)c2N)c1,-13%,-3%,?,64%,-20%,16µM*
COc1cc2nc(N3CCCN(C)CC3)nc(NC3CCCCC3)c2cc1OC,?,-2%,/,14%,/,/
O=[N+]([O-])c1cc2oc3c(c2c(C=NCc2ccncc2)c1O)CCCC3,-25%,?,18µM*,?,?,?
CCCCCC(=O)Cc1cc(O)cc2c1C(=O)Oc1cc(O)c(C(=O)O)c(CCCCC)c1O2,?,79µM*,45µM*,71µM*,45µM*,18µM*
CC(C)Nc1nc(NC(C)C)nc(Nn2cnnc2)n1,0%,-21%,-1%,-11%,-4%,2%
Nn1cnnc1N/N=C/c1ccc(Cl)cc1Cl,?,1%,-3%,11µM*,6%,-8%
O=[N+]([O-])c1ccccc1S(=O)(=O)N1CCN(c2nc(-c3cccs3)nc3ccccc23)CC1,12%,-11%,/,-7%,/,/
Nc1[nH]c(N=NC(=O)c2ccc(Cl)cc2)c2ccccc12,4%,1%,79µM*,19%,-31%[57.1 µM],0%
COc1cccc2c(=O)c3c([nH]c12)OC(C)(C)C3,1%,0%,/,24%,4%,-9%
COc1cc(N=c2ssnc2Cl)cc(OC)c1,0%,7%,-9%,-14%,50µM*,-6%
COc1ccc(Cl)c2sc(NC(=O)c3ccc(S(=O)(=O)N4CCOCC4)cc3)nc12,18%,-3%[60.1 µM],2%,2%,/,-11%
CC1=NNC(=O)/C1=C\c1cn(-c2ccccc2)nc1-c1ccc(F)cc1,-14%,-9%,6%,25µM*,-21%,-8%
COc1ccc(OC)c(NC(=O)c2c(NCc3cccs3)sc3c2CCCC3)c1,-10%,-17%[60.1 µM],-13%,?,/,-18%
Cc1nn(-c2ccccc2)c(Cl)c1C(=O)NCc1cccs1,-14%,-41%,13µM*,?,-7%,?
Cc1ccc(C(=O)C[n+]2cccc3cccc(O)c32)cc1,-9%,-6%,/,35%,/,/
O=C(NC(Cc1ccccc1)C(=O)O)/C(=C\c1ccco1)NC(=O)c1ccc(Br)cc1 (configuration not stated),3%,50µM*,-22%,20µM*,?,?
CCOc1ccc(/C=C2\SC(=S)N(C(C(=O)O)c3ccccc3)C2=O)cc1OC (configuration not stated),5%,-10%,-16%,?,-5%[11.6 µM],79µM*
O=C(NCCc1ccc(Cl)cc1)C1COc2ccccc2O1 (configuration not stated),37%,-19%,-29%,50µM*,5%[11.6 µM],-13%
O=C(Nc1ccc(Cl)c([N+](=O)[O-])c1)c1cnccn1,-11%,?,40µM*,?,-32%,22µM*
CN(N=O)c1ccc(/C=C2\C=Cc3ccccc32)cc1,-3%,-1%,/,28%,/,/
SMILES,FEN1 inh,POLK inh,POLB inh,Pol iota inh,WRN helicase inh,POLH inh
C[N+]1(CC(=O)c2ccc(O)c(O)c2)CCOCC1,-18%,-19%,/,?,/,/
O=C(Nc1nnc(C23CC4CC(CC(C4)C2)C3)s1)c1ccc(N2C(=O)CCC2=O)cc1,3%,-41%,10µM*,?,-15%[57.1 µM],?
COc1ccc(Cn2c(N)c(C#N)c3nc4ccccc4nc32)cc1OC,-1%,-16%,34%,25µM*,-15%,7%
Clc1cccc(Nc2ncnc3ccc(Br)cc23)c1,-24%,-19%,7%,100µM*,-24%,-16%
COc1ccc(F)c(Cn2cnc3c(cnn3C(C)(C)C)c2=O)c1Cl,-10%,-10%,/,2%,/,/
CCN(CC)c1ccc(-c2nnc(SCC(=O)NCc3ccco3)n2CC)cc1,-17%,-3%,/,-22%,/,/
COc1cc(C)ccc1OCCn1c(-c2ccc(Cl)cc2)nc2ccccc2c1=O,11%,3%,0%,10%,/,10%
Cc1cc(SCC(=O)c2ccc3c(c2)OCO3)nc2ccccc12,-15%,-17%,0%,-1%,-20%,-8%
CCC1(c2ccccc2)NC(=O)NC1=O (configuration not stated),/,-5%[12 µM],/,/,/,/
CCOC(=O)COc1ccc(Br)cc1/C=C/c1[nH]c(=O)[nH]c(=O)c1[N+](=O)[O-],?,-9%,56µM*,?,-6%[11.6 µM],45µM*
O=C(Cn1cc(C(F)(F)F)ccc1=O)Nc1ccc(N2CCOCC2)cc1,2%,0%,-5%,95%,5%,-26%
Cc1cc2nccc(C)c2cc1C,-13%,-2%,/,15%,/,/
O=C1c2cccc3cccc(c23)C(=O)N1/N=C/c1ccc(O)cc1O,-12%,-29%,?,17%,0%,?
O=C(N/N=C/c1ccoc1)c1ccccc1O,7%,?,22µM*,?,-9%[11.6 µM],45µM*
O=C(CSc1nc2sc3c(c2c(=O)n1-c1ccccc1)CCCC3)N/N=C/c1ccccc1C(=O)O,50µM*,-2%,?,?,0%,50µM*
